From PubChem BioAssay
Active and inactive are the calls of the source. No rule for the calls is given here. Where a SMILES comes first, the peptide text is derived from it. The star is where a group is joined. Boc = CC(C)(C)OC(=O)*

These molecules were tested against Pantothenate synthetase (Mycobacterium tuberculosis (strain ATCC 25618 / H37Rv)) (UniProt P9WIL5) (assay: Recombinant Mtb pantothenate synthetase (PanC) inhibitors, coupled enzyme, confirmatory (AID 375;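 also: 0% = full reaction with vehicle and 100% = no enzyme background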)). Settings: coupled enzyme assay; at 10 µM, hits give high values.
Sequence of Pantothenate synthetase (Mycobacterium tuberculosis (strain ATCC 25618 / H37Rv)) (P9WIL5 whole entry, looked up): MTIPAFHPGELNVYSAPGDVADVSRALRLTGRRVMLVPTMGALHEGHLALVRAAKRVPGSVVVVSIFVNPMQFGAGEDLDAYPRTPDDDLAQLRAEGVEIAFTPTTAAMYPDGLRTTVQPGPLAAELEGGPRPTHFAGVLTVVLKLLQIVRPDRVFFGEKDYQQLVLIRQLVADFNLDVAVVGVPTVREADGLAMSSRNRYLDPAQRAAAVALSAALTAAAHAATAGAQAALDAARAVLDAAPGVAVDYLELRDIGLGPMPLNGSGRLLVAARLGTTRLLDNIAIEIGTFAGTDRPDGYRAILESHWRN

SMILES	inhibition
CC(C)CC(NC(=O)OC(C)(C)C)C(=O)NC(C(=O)N1CCCC1C(N)=O)C(C)C (stereo not drawn) (Boc-Leu-Val-Pro-NH2; configuration not given here)	0% (inactive)
CCCc1nc(NCc2ccncc2)c2nnn(Cc3ccccc3F)c2n1	0% (inactive)
CCc1nc2sc3c(c2c(=O)o1)CCCC3	0% (inactive)
CCOC(=O)C(CC)Sc1ncnc2nc[nH]c12 (configuration not stated)	0% (inactive)
CCOC(=O)c1ccc(N2C(=O)C3CC=CCC3C2=O)cc1 (configuration not stated)	1% (inactive)
Cc1ccc(CCNC(=O)C2CCN(S(=O)(=O)c3ccc4c(c3)CCC(=O)N4)CC2)cc1	0% (inactive)
CCOC(=O)C1CCN(C(=O)CN(Cc2ccccc2)S(C)(=O)=O)CC1	1% (inactive)
CCOC(=O)Cn1c(=N)n(CCOc2cccc(C)c2)c2ccccc21	0% (inactive)
CCN1C(=O)/C(=C/N(C)c2ccccc2)OC1=S	4% (inactive)
COC(=O)CCC(=O)CN	0% (inactive)
N#CCCN(Cc1cccnc1)C(=O)Nc1ccc(Cl)c(Cl)c1	1% (inactive)
Cc1ccc2c(c1)-c1cc(C)nn1C(c1ccc3c(c1)OCO3)N2 (configuration not stated)	0% (inactive)
NS(=O)(=O)c1ccc(NCc2c(F)cccc2Cl)cc1	2% (inactive)
CCOc1ccc(-c2nnn(CC(=O)N3CCN(c4ccc(F)cc4)CC3)n2)cc1OCC	0% (inactive)
O=C(NCc1ccco1)c1cc2n(n1)C(C(F)(F)F)CC(c1ccc(F)cc1)N2 (configuration not stated)	9% (inactive)
CC(=O)/C(C[N+]1(C)CCCCC1)=N\O	3% (inactive)
O=C(COn1nnc2ccc(C(F)(F)F)cc21)Nc1nnc(-c2ccccc2)o1	0% (inactive)
